# According to ChEMBL document CHEMBL3988442, “University of Dundee, Small-Polar-MMV Screening Library” (2021):
# In all, about 38,000 compounds went through this assay and about 1,200 (3.2%) showed an effect of 50% or more. The median lay at about -58%. This excerpt belongs to a sample that is enriched for strong results.
# Tested on: Plasmodium falciparum
# Assay: Calibr Malaria Delayed Death Assay SOP
# Assay type: functional, organism-based
# Set-up: scale not given: in the data most compounds retested in dose-response had high values
# Conditions: concentration 4.99e-06 (unit not given; other assays of the set use mol/L)
row,Compound,Percent Effect [%]
1,O=c1cc2c(nn1CN1CCSCC1)CCC2,-0.0745
2,NS(=O)(=O)c1ccc(CNCC(=O)NCc2ccc(Cl)cc2Cl)cc1,-66.27
3,Cc1nc(C)c(C(=O)N2CCN(CCOc3ccccc3C)CC2)o1,-41.56
4,O=C(c1ccnc(N2CCOC(C(F)(F)F)C2)c1)N1CCCC1 (configuration not stated),-34.44
5,Cc1cc(F)ccc1S(=O)(=O)NCC(O)c1cccn1C (configuration not stated),-27.19
6,O=c1[nH]nc2c(S(=O)(=O)N3CCOCC3)cccn12,-183.8
7,CCOCCN1CCN(CCc2ccc3c(c2)CCO3)CC1,-44.63
8,Cc1ccc(CN2CCc3ncnc(OC(C)C)c3CC2)s1.O=C(O)C(F)(F)F,-2.65
9,COCC1CN(Cc2ccsc2)Cc2cnn(C)c21 (configuration not stated),-44.18
10,CNCC(=O)NC1CC(C)(C)Cc2nc(C(C)(C)C)ncc21 (configuration not stated),3.513
11,FC(F)(F)Oc1cccc(CNC[C@H]2Cn3ccnc3CO2)c1,-105.1
12,CO[C@H]1CCN(c2ncc(F)cn2)[C@@H]2CN(Cc3ccco3)C[C@H]12.O=C(O)C(F)(F)F.O=C(O)C(F)(F)F,62.54
13,Cc1ccc(-n2cnnn2)cc1NCC(=O)Nc1cc(F)ccc1F,71.46
14,Cn1ncc2c(N[C@@H]3C[C@@H]4CC[C@H]3C4)nc(-c3ccncc3)nc21,-96.32
15,Cn1cc(CN(C(=O)c2ccc3ncsc3c2)C2CC2)cn1,-137
16,COc1cccc(CNCc2ccc(F)cc2Cl)c1O,78.71
17,CN(C)c1ccc(C(CNS(=O)(=O)c2cccs2)N2CCCC2)cc1 (configuration not stated),52.34
18,COc1cc(F)ccc1N1CCN(Cc2nnc(C3CC3)o2)CC1,-5.241
19,Clc1ccc2c(c1)C=C(CNC1CCc3ncnn3C1)CO2 (configuration not stated),-63.09
20,COc1ncccc1CN1C[C@@H]2OCCN(CCN(C)C)[C@@H]2C1.O=C(O)C(F)(F)F.O=C(O)C(F)(F)F.O=C(O)C(F)(F)F,-6.564
21,Cc1cnc(N2CCC3(CC2)CC3CN(C)Cc2cccnc2)nc1.O=C(O)C(F)(F)F.O=C(O)C(F)(F)F (configuration not stated),-34.71
22,Cc1nc(CN2CCCC23CCN(c2nc4ccccc4s2)CC3)co1,8.403
23,CC(C)NC(=O)CC1COC2(CCN(Cc3cccs3)CC2)C1.O=C(O)C(F)(F)F (configuration not stated),-6.903
24,COCCNC(=O)[C@@H]1CCO[C@@H]2CCN(Cc3cnn(C)c3)C[C@@H]21,-0.06334
25,CCCOc1ccccc1CN[C@@H]1CCC[C@H]1Cc1cc(C)no1.O=C(O)CC(O)(CC(=O)O)C(=O)O,84.13

row,Compound,Percent Effect [%]
1,O=C(c1cc(F)cc(Cl)c1)N1C[C@@H]2CC[C@H](C1)N(Cc1ccccc1)C2,-134.7
2,CCNC(=O)C1CCCN(C(=O)Nc2ccc3c(c2)CCCN3C)C1 (configuration not stated),9.496
3,Cc1cc(C)n(C2CN(CC(=O)N(C)Cc3cnn(C)c3)C2)n1,-103.6
4,O=C(C1CC(=O)N(c2n[nH]c3cc(Br)ccc23)C1)N1CCOCC1 (configuration not stated),-162.5
5,COc1ccccc1S(=O)(=O)NCC(c1cccn1C)N(C)C (configuration not stated),10.47
6,COC(=O)NCCC(=O)NCC1(c2cccc(Cl)c2)CC1,-27.72
7,CCC(C)NC(=O)c1cccc(CNCc2csc(C(C)C)n2)c1 (configuration not stated),46.44
8,O=C1CCCN1CCC1CCN(C2CCC3(CCNCC3)CC2)CC1,-113.8
9,Cc1nc2c(c(NCc3cc4ccccc4s3)n1)CCNCC2,89.06
10,COc1ccc(OCCN(C)c2cc(C)nc(N)n2)cc1,62.66
11,Cc1cccc(N2CCOCC3(C2)CN(c2cncnc2)C(=O)CO3)n1 (configuration not stated),-72.37
12,Cc1ncccc1CNCC1CCN(CC(O)c2ccccc2)CC1 (configuration not stated),29.35
13,CN(Cc1cc(F)cc2cccnc12)CC1CCN(CCO)CC1,84.26
14,Cc1nc(CNC(=O)NC(C)c2ccc3c(c2)OCCO3)cs1 (configuration not stated),-69.15
15,O=C(c1ccc(-c2ccoc2)nc1)N1CCCN(C2CCCCC2)CC1,-100.8
16,Cc1cc(C2CCCN(CC(=O)Nc3nc4c(s3)CCC4)C2)n[nH]1 (configuration not stated),86.8
17,COc1ccc(C(O)CN2CC(n3nc(C)cc3C)C2)cc1 (configuration not stated),47.1
18,O=C(CNc1cc(-n2cnnn2)ccc1F)Nc1cc(F)ccc1F,1.352
19,CC(C)[C@@H]1CN(Cc2ccccn2)C[C@H]1NS(=O)(=O)N(C)C,-49.07
20,Cc1nc(CCNc2nc(N(C)C)nc3c2CCCC3)cc(=O)[nH]1,-16.34
21,O=C(c1ccnc(CC2COc3ccccc3C2)c1)N1CCCC1 (configuration not stated),-41.96
22,Cn1cc(CN2CCC(CCC(=O)NCc3ccc(F)cc3)CC2)cn1,-110.1
23,O=S(=O)(C1CC1)N1CCC2(CCCN(Cc3ccccn3)C2)CC1,-27.08
24,CC(=O)NC1CCCN(C(=O)NCc2cccnc2N(C)C)C1 (configuration not stated),-14.71
25,CCn1c(CN(C)Cc2csc(C)n2)nc2cc(F)ccc21,60.85

row,Compound,Percent Effect [%]
1,Cc1c(C)n(Cc2ccncc2)c2nc3c(c(N)c12)CCCCCC3,27.24
2,O=C(CN(Cc1ccco1)C1CC1)Nc1ccc(Br)cn1,-177.6
3,CCCN(CCn1c(=O)oc2ccccc21)CC1CC1,13.79
4,O=C(NCC(O)C1CC1)Nc1cnn(Cc2ccccc2)c1 (configuration not stated),-47.94
5,O=C(O)c1coc(COc2cccc3cnccc23)n1,-75.43
6,CN(C)S(=O)(=O)N1CC[C@]2(O)CCN(CCCc3cccnc3)C[C@@H]2C1,-68.67
7,Cc1ccc(CN2CCC3(CCCN(C(=O)N(C)C)C3)C2)cc1 (configuration not stated),-64.1
8,Fc1ccc(CN2CCn3cc(Cn4cccn4)nc3C2)cc1.O=C(O)C(F)(F)F,43.38
9,COc1ccc(CN2CCC3(CC2)CN(c2ccccn2)CCO3)cc1.O=C(O)C(F)(F)F.O=C(O)C(F)(F)F,60.62
10,Cc1cccc(OC2CCN(Cc3ncc[nH]3)CC2)c1,7.466
11,COc1ccc(CNCC(C)Oc2ccccn2)cc1Cl.Cl (configuration not stated),13.86
12,N#Cc1cccc(OCCN2CCCC2C(=O)Nc2nccs2)c1 (configuration not stated),-33.68
13,N#CCCCS(=O)(=O)NC1(c2cccc(Cl)c2)CC1,-108.7
14,Cc1ncc(C(=O)N2CCCC(n3cccn3)C2)s1 (configuration not stated),-29.56
15,COc1ccc(N2CCCC3(C2)CN(c2nncs2)CCO3)cc1 (configuration not stated),87.98
16,Cc1nc(C)c(C)c(N2CCC3(CCN(C)C3)C2)n1 (configuration not stated),18.67
17,Cc1ccc(CNCc2nccn2C)c(OCC2CC2)c1,-19.72
18,O=S(=O)(C1CC1)N1CCc2ncnc(N3CCOCC3)c2CC1,-72.08
19,CC(=O)NCCCNCc1ccc(Cl)c2cccnc12,-40.58
20,Cn1cc(CN2CC[C@@H](O)[C@@H]2Cc2ccccc2)cn1,-45.02
21,CCCS(=O)(=O)N1CCOC2(CCCN(c3ccccn3)C2)C1.O=C(O)C(F)(F)F (configuration not stated),-72.32
22,CSc1ccc2c(C)cc(N[C@@H](C)CO)nc2c1,13.21
23,CO[C@@H]1CCN(Cc2nccs2)C[C@@H]1Cc1ccccc1.O=C(O)C(F)(F)F,-15.24
24,CN1CCC2(CC1)CCN(C(=O)c1onc3ccccc13)C2,-111.7
25,NS(=O)(=O)c1cnn(CCC(=O)N(Cc2ccccc2)C2CC2)c1,-42.03

row,Compound,Percent Effect [%]
1,O=C(CCn1cccn1)NCC(c1cccs1)N1CCOCC1 (configuration not stated),-64.96
2,CC(C)C1CCCN1C(=O)c1ccc(-n2ncc(C#N)c2N)cc1 (configuration not stated),71.17
3,COCC1CC2(CCN(C(=O)c3ccco3)CC2)CN1C(C)C.O=C(O)C(F)(F)F (configuration not stated),24.38
4,C=C(C)COc1ccccc1CNCCc1c[nH]cn1,4.371
5,O=C(c1ccoc1)N1CC[C@H]2C[C@@H](c3nnc(C4CC4)o3)O[C@@H]2C1,-57.61
6,Cc1nnc(NC(=O)CN2CCOC(Cn3cccn3)C2)s1 (configuration not stated),-152.2
7,Cc1ccnc(OC[C@]23COC[C@H]2CN(C(=O)C2=CCCCC2)C3)n1,-29.48
8,NC(=O)c1c(SCCN2CCCCC2)sc2c(O)cc(=O)[nH]c12,1.518
9,CCC1(CNCc2ncc[nH]2)CCCC1,66.04
10,CC(C(=O)Nc1cc(F)ccc1F)N1CCN(Cc2ncc[nH]2)CC1 (configuration not stated),-135.8
11,CC(=O)c1cnc(N(C)Cc2cc(C)cc(C)n2)nc1C,10.35
12,CC(C)(C)n1ncc2c1NC(=O)CC2c1c(F)cccc1F (configuration not stated),-175.8
13,Cc1ccc(S(=O)(=O)NCC(O)c2ccoc2)s1 (configuration not stated),-144.6
14,Cc1cc(C)nc(NC2CCc3nc(C)nn3C2)n1 (configuration not stated),-11.11
15,CC(=O)c1cc2ncc(C(=O)NC3CC3)cc2[nH]1,-111.2
16,CCC(=O)N1CCCC1c1csc(Nc2cnccn2)n1 (configuration not stated),-46.83
17,O=C(CCc1nnc2ccccn2c1=O)NCc1ccco1,-46.43
18,Cc1ccc(C)c(-n2ccc3nc(N4CCCC4)ncc3c2=O)c1,-31.4
19,CS(=O)(=O)N1CCN(C(=O)c2cc(-c3ccc(Br)s3)n[nH]2)CC1,2.289
20,CN(C)c1ccc(C(=O)NCc2csc(Br)c2)cn1,-36.5
21,Cc1nc(N2CCCC(N3CCCC3)C2)c2cnn(C)c2n1 (configuration not stated),-29.13
22,Cc1cc(CN2C[C@H]3CCC[C@@]3(COCc3csc(C)n3)C2)no1.O=C(O)C(F)(F)F,11.53
